Source: PubChem
Sfp PPTase inh: qHTS Assay for Inhibitors of Bacillus subtilis Sfp phosphopantetheinyl transferase (PPTase); hit rate 3.5% among 310,000; AID 1490, 2009; Potency, µM, for inactives: largest response in the series, negative = inhibition, hits mostly inhibitors; Biochemical Sfp PPTase activity, qHTS; 4'-phosphopantetheinyl transferase ffp (Bacillus subtilis), Q9F4F7;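 also: the enzyme is Sfp with the accession as filed and its product quenches rhodamine fluorescence; 0% = enzyme reaction without inhibitor and -100% = no enzyme wells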
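Step 1, compound plus 15 nM Sfp-PPTase, 15 min, room temperature. Step 2, add rhodamine-CoA (5 uM) and BHQ-2-YbbR (12.5 uM). Step 3, read 525/598 nm fluorescence at 0 and 30 min.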
JMJD2A Tudor inh: qHTS Assay for Inhibitors of JMJD2A-Tudor Domain; AlphaScreen JMJD2A-Tudor / H3K4me3 peptide binding; Potency, µM (doses to about 114 µM), inactives show at the top dose activity change, negative = inhibition, most hits filed as inhibitors; hit rate 4.4% among 390,000; AID 504339, 2011; also: % is scaled to controls: 0 for no effect and ±100 for the full control effect; nearly all actives have a fitted effect of over 50% in size
BAZ2B inh: qHTS Assay for Inhibitors of BAZ2B | Bromodomain adjacent to zinc finger domain protein 2B (Homo sapiens), Q9UIF8 | AlphaScreen BAZ2B-H3K14Ac peptide displacement | Potency, µM (highest dose often 114 µM), for inactives: top-dose activity change, negative = inhibition, actives largely listed as inhibitors | hit rate 4.4% among 360,000; also: % is scaled to controls: 0 for no effect and ±100 for the full control effect; nearly all actives have a fitted effect of over 60% in size
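AlphaScreen luminescence quantifies BAZ2B engagement of H3K14Ac peptide; the protein and biotinylated peptide are both at 50 nM final, buffer PBS pH 7.4 with 0.01% Tween-20, all steps at room temperature.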
HP1b chromo inh: HTS for Inhibitors of HP1-beta Chromodomain Interactions with Methylated Histone Tails. AlphaScreen HP1-beta / biotin-H3K9me3 peptide binding. Potency, µM (highest dose often 114 µM), inactives show at the highest dose activity change, negative = inhibition, most hits filed as inhibitors. hit rate 0.56% among 390,000. AID 540317, 2011; also: nearly all actives have a fitted effect of over 70% in size
Target sequence (P83916 whole entry, looked up): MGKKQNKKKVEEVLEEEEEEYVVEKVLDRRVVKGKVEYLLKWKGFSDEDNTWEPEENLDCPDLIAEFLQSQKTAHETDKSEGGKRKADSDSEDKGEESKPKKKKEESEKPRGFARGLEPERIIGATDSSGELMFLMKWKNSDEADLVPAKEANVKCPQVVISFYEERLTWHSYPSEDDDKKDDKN
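Compound inhibition of the preformed complex between 50 nM HP1-beta and 50 nM biotinylated H3K9me3 peptide was read by AlphaScreen. Buffer was PBS pH 7.4 with 0.01% Tween-20. Incubations ran 30 min at room temperature, with 10 ug/mL donor/acceptor beads.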
12-LOX inh: Primary qHTS assay for inhibitors of human arachidonate 12S-lipoxygenase (ALOX12): Round 2; purified 12hLO, xylenol orange hydroperoxide absorbance; Potency, µM (top dose mostly 108 µM), without a hit: at the top dose activity change, negative = inhibition, usual class: inhibitors; hit rate 1.1% among 580,000; Polyunsaturated fatty acid lipoxygenase ALOX12 (Homo sapiens), P18054; also: % is scaled to controls: 0 for no effect and ±100 for the full control effect
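Purified human 12hLO at 150 nM in 25 mM Hepes, 0.01% Triton X-100, pH 7.0, preincubated 15 min at room temperature with compound. Reaction started with 40 uM arachidonic acid, 30 min at room temperature. Hydroperoxide measured by Fe-xylenol orange, 573/405 nm absorbance ratio.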
G9a block: qHTS Assay for Inhibitors of Histone Lysine Methyltransferase G9a | Histone-lysine N-methyltransferase EHMT2 (Homo sapiens), Q96KQ7 | Potency, µM (doses to about 102 µM), for the others: top-dose activity, negative = inhibition, actives largely listed as inhibitors | hit rate 8.8% among 350,000 | G9a H3K9 monomethylation, AlphaScreen, 2 h; also: % is scaled to controls: 0 for no effect and ±100 for the full control effect; nearly all actives have a fitted effect of over 75% in size
Target sequence (Q96KQ7 913-1193 limits assumed): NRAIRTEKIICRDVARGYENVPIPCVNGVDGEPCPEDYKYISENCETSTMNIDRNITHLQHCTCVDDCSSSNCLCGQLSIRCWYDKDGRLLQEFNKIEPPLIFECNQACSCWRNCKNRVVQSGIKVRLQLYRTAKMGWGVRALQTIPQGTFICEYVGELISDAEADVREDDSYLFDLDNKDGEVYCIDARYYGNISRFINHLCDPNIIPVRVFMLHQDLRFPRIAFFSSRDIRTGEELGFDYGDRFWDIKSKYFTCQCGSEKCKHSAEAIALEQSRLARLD
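Chemiluminescent proximity detection of H3K9 monomethylation, read after 10 min bead incubation in the dark. Reaction: 20 nM G9a, 500 nM biotin-H3K9 peptide, 20 uM SAM cofactor, 2 h, room temperature, following 15 min enzyme-compound preincubation.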
An asterisk follows results filed as active; [ ] = another dose, or the depositor's remark. Rows were chosen to be rich in hits. Some 8.7% of all compounds tested hit in one or more screens of this group. Calls follow the shape of the dose curve; as a rule, active = well fitted curve in the direction sought with a large enough effect; inconclusive = small, poorly fitted or top-dose-only effect, or another doubt; inactive = no such curve, though single readings can be large; an effect the other way counts as inactive or inconclusive. Potency is read from the fitted curve at half-maximal effect.

Screening O=S(=O)(c1cccc(C(F)(F)F)c1)N1CCN(C(=S)NCc2ccco2)CC1 returned Sfp PPTase inh 71µM*, JMJD2A Tudor inh -19%, BAZ2B inh -30%, HP1b chromo inh -12%, 12-LOX inh -7% and G9a block inconclusive.
`CC(CCc1ccccc1)NC(=O)CC1CCCC1` (stereo unspecified) gave 12-LOX inh 3%.
`CC(=O)Nc1cc(-c2ccccc2N(C)C)cn2c(-c3ccccc3)cnc12` gave 12-LOX inh 45µM*.
Screening CCn1c(C)nc2cc(C(=O)NNC(=S)NC(=O)c3ccccc3)ccc21 returned Sfp PPTase inh 18%, JMJD2A Tudor inh -22%, BAZ2B inh -1%, HP1b chromo inh 31%, 12-LOX inh inconclusive and G9a block 18µM*.
Screening O=c1[nH]c(/C=C/c2ccc([N+](=O)[O-])cc2)c([N+](=O)[O-])c(=O)[nH]1 returned Sfp PPTase inh 0%, JMJD2A Tudor inh -3%, BAZ2B inh -4%, HP1b chromo inh 6%, 12-LOX inh inconclusive and G9a block 28µM*.
COCCNC(=O)C(NC(=O)c1ccccc1)C1CCN(C(=O)c2ccccc2OC)CC1 (stereo unspecified) was read as 12-LOX inh 25%.
For CN1C[C@@H](NC(=O)Nc2ccc(Cl)cc2)C[C@H]1c1nc(-c2ccc(F)cc2)no1 the results were 12-LOX inh 44%[176 µM].
For CSC(=S)N/N=C/c1ccccc1 the results were Sfp PPTase inh 8%, JMJD2A Tudor inh inconclusive, BAZ2B inh 13µM*, HP1b chromo inh -4%, 12-LOX inh -28% and G9a block -1%.
`COc1ccc(NC(=S)Nc2ccc3nsnc3c2)cc1` gave Sfp PPTase inh 56µM*, JMJD2A Tudor inh inconclusive, BAZ2B inh -36%, HP1b chromo inh inconclusive, 12-LOX inh 7.9µM* and G9a block 2µM*.
CCSC1=C(C#N)C(c2ccc(C)o2)CC(=O)N1 (stereo unspecified) was read as Sfp PPTase inh -5%, JMJD2A Tudor inh -21%, BAZ2B inh -11%, HP1b chromo inh 20%, 12-LOX inh -3% and G9a block 12%[12.7 µM].
Screening CCOC(=O)c1cnc2ccccc2c1Nc1cccc([N+](=O)[O-])c1 returned 12-LOX inh 21%.
For CCOC(=O)CCn1c(CC(=O)OCC)nc2ccccc21 the results were Sfp PPTase inh -4%, JMJD2A Tudor inh -24%, BAZ2B inh inconclusive, HP1b chromo inh 45%, 12-LOX inh -19% and G9a block 50µM*.
O=C(NC1CC1)c1cc2c(s1)CCCCC2 was read as 12-LOX inh -41%.
For O=C(CNCc1ccc(Cl)cc1)NCc1ccco1 the results were Sfp PPTase inh -16%, JMJD2A Tudor inh 79µM*, BAZ2B inh 50µM*, HP1b chromo inh inconclusive, 12-LOX inh -27% and G9a block 5.6µM*.
CC(C)(O)[C@H](O)COc1c2occc2cc2ccc(=O)oc12 was read as Sfp PPTase inh 6%, JMJD2A Tudor inh -22%, BAZ2B inh -6%, HP1b chromo inh -1%, 12-LOX inh 10% and G9a block 1.4µM*.
`Nc1c(Cl)ncnc1N/N=C/c1ccc(O)cc1` gave Sfp PPTase inh 56µM*, JMJD2A Tudor inh -18%, BAZ2B inh inconclusive, HP1b chromo inh 2%, 12-LOX inh 10% and G9a block 8%[59 µM].
